From PubChem
This is a sample that favours compounds with a hit; in the whole collection about 3.1% have one here.
esBAF inh: blocks esBAF chromatin remodeling in mouse ES cells | Bmi1-luciferase knock-in reporter, 24 h; 100% = twice the neutral-well signal | reporter increase, % at 12.5 µM | actives 2% (n = 350,000) | AID 602393; in the data active = activation above about 40%; inconclusive = no clear call, values can overlap the other calls;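 also: 0% = median of the plate's neutral control wells and 100% = double that signal; a rise in the Bmi1 reporter signal indicates esBAF inhibition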
Rtt109 Vps75: inhibitors of Candida albicans Rtt109/Vps75 histone acetyltransferase; Q5AAJ8; inhibition, % at 34.9 µM; purified Rtt109/Vps75, ThioGlo CoA-SH fluorescence, 4 h; actives 0.16% (n = 330,000);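 active = inhibition of at least 50% in every replicate; inconclusive = best replicate reaches 50% inhibition but some replicates fall short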
Target sequence (Q5AAJ8 whole entry, looked up): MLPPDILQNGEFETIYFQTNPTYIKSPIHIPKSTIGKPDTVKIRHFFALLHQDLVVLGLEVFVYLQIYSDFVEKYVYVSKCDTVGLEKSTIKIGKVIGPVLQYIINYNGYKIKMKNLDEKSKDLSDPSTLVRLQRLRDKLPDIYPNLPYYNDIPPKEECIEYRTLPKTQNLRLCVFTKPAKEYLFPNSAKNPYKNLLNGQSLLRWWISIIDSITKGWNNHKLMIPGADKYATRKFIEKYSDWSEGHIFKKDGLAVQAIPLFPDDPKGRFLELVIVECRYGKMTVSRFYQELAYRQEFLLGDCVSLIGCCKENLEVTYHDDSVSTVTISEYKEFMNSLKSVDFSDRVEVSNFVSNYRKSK
C2C12 statin: suppressors of simvastatin-induced myotoxicity in C2C12 myotubes. ATP luminescence, 48 h; scaled: DMSO 0, geranylgeraniol control 100. rescue of ATP level, % at 7.49 µM. actives 0.78% (n = 330,000). AID 602340;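 active = mean ATP rescue above about 67%, or every replicate alone reaching that limit, limit read from the data, passing the limit was not always enough; inconclusive = no clear call, values can overlap the other calls; inactive = mean under the limit and some replicate under it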;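 also: myotubes were challenged with 10 µM simvastatin during compound exposure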
Wnt act: Wnt/beta-catenin pathway activation | actives 1.2% (n = 300,000) | AID 743398 | activation, % at 9.35 µM | Wnt/beta-catenin reporter cell assay, activator, plate reader; in the data active = activation above about 30%, passing the limit was not always enough; inconclusive = no clear call, values can overlap the other calls;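 also: 0% = neutral control wells and 100% = positive control wells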
MITF act: increases MITF-driven TRPM1 promoter luciferase signal; SK-MEL-5 TRPM1-promoter luciferase, 24 h; % of positive control, neutral wells = 0; actives 0.75% (n = 300,000); AID 588334; activation, % at 12.5 µM;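 active = mean activation of at least 80% with every replicate also reaching 80%; inconclusive = mean reaches 80% but some replicate falls short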;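 also: 0% = neutral control wells and 100% = parthenolide positive control wells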
* = called active by the depositor; ? = inconclusive; / = no result given.

SMILES	esBAF inh	Rtt109 Vps75	C2C12 statin	Wnt act	MITF act
CC(=O)COc1ccc2c(c1C)O/C(=C\c1ccco1)C2=O	61*	-4	36	6	64
CO[C@@H]1CN(C)C(=O)c2ccc(NC(=O)Nc3ccccc3F)cc2OC[C@@H](C)N(C(=O)Nc2ccccc2F)C[C@H]1C	16	/	11	/	/
Cc1ccc(NC(=O)c2ccc(CSc3nnc(C)s3)cc2)cc1	17	-7	/	-3	70
Cc1ccc(S(=O)(=O)N(C)C[C@H]2Oc3c(NS(=O)(=O)c4c(C)noc4C)cccc3C(=O)N([C@H](C)CO)C[C@H]2C)cc1	1	/	-35	/	/
Cc1ccc(-c2nc3ccccc3[nH]2)s1	/	-8	-22	/	61
Cc1cccc(/N=C/c2c(O)[nH]c3ccccc23)n1	74*	/	8	/	67
CC(C)(C)c1ccc(/C=N/NC(=O)C2CCCC2)cc1	55*	10	-35	3	32
OC[C@H]1O[C@H](c2nc(-c3nc(-c4cccs4)no3)cs2)C[C@@H]1O	-25	/	-1	10	/
C/C(=N\N=c1/sc2ccccc2n1C)c1ccc(N2CCOCC2)cc1	4	-7	2	/	-10
C[C@@H]1CN([C@H](C)CO)C(=O)c2cc(-c3ccncc3)cnc2O[C@H]1CN(C)C(=O)C1CCC1	/	/	19	/	/
C[C@@H]1CN([C@@H](C)CO)C(=O)c2cccc(NC(=O)Nc3ccccc3)c2O[C@@H]1CN(C)S(=O)(=O)c1ccc(F)cc1	9	/	74*	/	/
O=C(N[C@@H]1C=C[C@@H](CC(=O)N2CCCCC2)O[C@@H]1CO)c1cccc(F)c1	-3	/	-9	/	/
O=C(O)C1CCc2sc3[nH]c(=S)n(-c4ccccc4)c(=O)c3c21 (stereo not given)	/	105*	/	2	/
O=C(Oc1cccc(/C=N/Nc2nc(Nc3ccccc3)nc(N3CCOCC3)n2)c1)c1ccco1	/	0	/	-1	103*
O=C(Nc1ccc2c(c1)OCO2)c1cc(-c2ccccc2Cl)on1	60*	-14	6	20	?
Cn1c(=O)c(C(=O)NCc2ccccc2)c(O)c2ccccc21	45*	0	19	2	/
O=C(Nc1ccc2c(c1)[C@@H]1C[C@@H](CC(=O)N3CCOCC3)O[C@@H](CO)[C@@H]1O2)C1CCC1	0	/	3	/	/
COc1ccc(/C=C2\CN(Cc3ccccc3)C/C(=C\c3ccc(OC)c(O)c3)C2=O)cc1O	-85	15	99*	-14	-97
O=C(OCC(=O)N1CCCC1)c1c(Cl)cccc1Cl	28	1	-1	-2	3
O=C(/C=C/c1ccc(F)cc1)N1CCCN(C(=O)/C=C/c2ccc(F)cc2)CC1	/	-3	/	2	-12
CCC(CC)c1nnc(NC(=O)c2cc(-c3ccccc3)nc3ccccc23)s1	/	-3	/	/	-4
Cc1ccc(NCC(=O)c2ccc(C)cc2)cc1	-37	-18	-32	15	84*
CC(=O)Nc1ccc(Nc2nc(-c3sc(NC(C)=O)nc3C)cs2)cc1	0	3	-21	1	/
COc1ccc2oc(C(=O)Nc3ccccn3)c(C)c2c1	-49	1	-8	43*	-8
COc1ccc(-c2cnc3c(c2)C(=O)N([C@H](C)CO)C[C@H](C)[C@H](CN(C)Cc2ccc(C(=O)O)cc2)O3)cc1	3	/	20	/	/
SMILES	esBAF inh	Rtt109 Vps75	C2C12 statin	Wnt act	MITF act
CCCCC(=O)Nc1sc2c(c1C#N)CC(C)(C)OC2	23	-14	-1	22	91*
Cc1nc2ccccn2c1C(=O)N/N=C/c1ccc2c(c1)OCO2	/	-2	/	0	88*
O=C(COc1ccc(F)cc1)Nc1ccc2c(c1)OCCO2	/	4	/	38*	66
COc1ccc(/C=C2\N=C(c3ccc(C)cc3)OC2=O)cc1	5	-6	-3	0	-11
C[C@H]1CN([C@@H](C)CO)C(=O)Cc2cc(NC(=O)Cc3ccccc3)ccc2O[C@@H]1CN(C)Cc1ccc2c(c1)OCO2	3	/	27	/	/
CCC(=O)Nc1cccc(NC(=S)NC(=O)c2ccc(Cl)cc2)c1	61*	-2	26	-3	54
CCN(CC)c1ccc(/C=N/NC(=O)Nc2ccccc2)cc1	/	7	/	43*	50
O=C(C[C@H]1CC[C@@H]2[C@H](COC[C@@H](O)CN2C(=O)c2ccncc2)O1)NC1Cc2ccccc2C1	6	/	2	/	/
Cc1ccc2c(c1)c1c(n2C)C(C(N)=O)CCC1 (stereo not given)	-1	4	-3	4	-2
Cc1ccc(CNc2ccc([N+](=O)[O-])cc2C(N)=O)cc1	54*	-9	-4	20	106*
COC(=O)c1cc(-c2ccc(OC)cc2)on1	-8	2	2	-3	13
COc1cccc(C(=O)Nc2ccc(C)cc2)c1	21	-6	-29	22	70
O=C(NCC1CCCO1)c1cc2ccccc2cc1O (stereo not given)	57*	-13	-1	28	61
C[C@@H]1CN([C@H](C)CO)C(=O)CCCn2nncc2CO[C@@H]1CN(C)Cc1ccncc1	-3	/	2	/	/
O=C(c1ccccc1)c1cnc(-c2ccc(Cl)cc2)s1	39	-1	-15	40*	/
CC(=O)N1N=C(c2ccc(Br)cc2)CC1c1ccc(Br)cc1 (stereo not given)	61*	/	-10	-3	/
Nc1ccc(N=Nc2ccc(O)cc2)c(N)n1	/	0	/	3	72
O=C(/C=C/c1ccco1)NC(=S)Nc1cc(-c2nc3ccccc3s2)ccc1Cl	/	-4	/	50*	-9
Nc1ccc(NC(=O)NC2CCCCC2)cc1	4	-1	3	5	-8
CCCNC(=O)C[C@@H]1C[C@H]2c3cc(NC(=O)C4CCOCC4)ccc3O[C@H]2[C@H](CO)O1	1	/	-5	/	/
Cc1cc(C)n(CC(=O)NC2CCCc3c2cnn3-c2ccc(C)c(C)c2)n1 (stereo not given)	59*	1	37	9	29
O=C(NCc1ccccc1)c1cccc(COc2ccccc2Cl)c1	45*	3	/	-1	41
C=CCn1c(SCc2ccccc2)nc2scc(-c3ccc(C)o3)c2c1=O	4	-6	-4	/	-2
C[C@@H]1CN([C@@H](C)CO)C(=O)Cc2cc(NS(=O)(=O)c3ccc(Cl)cc3)ccc2O[C@H]1CN(C)Cc1ccc2c(c1)OCO2	-3	/	99*	/	/
C[C@@H]1CN([C@@H](C)CO)C(=O)c2cc(C#CCN(C)C)cnc2O[C@H]1CN(C)Cc1ccc(-c2ccccc2)cc1	-4	/	-3	/	/
